DENV2 CPE = inhibitors of DENV2 cytopathic effect; 1.7% of 350,000 active; CPE inhibition, % at 9.99 µM; DENV2-infected cells, cytopathic effect rescue, plate reader; in the data active means CPE inhibition above about 20%, passing the limit was not always enough; tested in BHK-21 cells
ERp5 block = ERp5 (human) disulfide isomerase inhibition; Q15084; ERp5 insulin aggregation, absorbance 650 nm, 90 min; inhibition, % at 9.99 µM; 0.05% of 350,000 active; AID 651711;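 active means mean replicate inhibition above about 25%, with every replicate also reaching it, limit read from the data, passing the limit was not always enough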
ERAP1 inh = inhibitors of human ERAP1 aminopeptidase; recombinant ERAP1, Leu-AMC fluorescence, 60 min; inhibition, % at 10.7 µM; 0.15% of 340,000 active; AID 652197;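 active means mean replicate inhibition of at least 30%, or all replicates individually reaching that 30% level; inactive means mean below 30% and not every replicate reaching it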
PDI turbidity = PDI (human) enzyme inhibition | 0.052% of 350,000 active | PDI insulin aggregation turbidity, A650, 90 min | inhibition, % at 10 µM;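 active means mean inhibition across replicates of 30% or more, whatever share of single replicates reach that level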
Target sequence (P07237 whole entry, looked up): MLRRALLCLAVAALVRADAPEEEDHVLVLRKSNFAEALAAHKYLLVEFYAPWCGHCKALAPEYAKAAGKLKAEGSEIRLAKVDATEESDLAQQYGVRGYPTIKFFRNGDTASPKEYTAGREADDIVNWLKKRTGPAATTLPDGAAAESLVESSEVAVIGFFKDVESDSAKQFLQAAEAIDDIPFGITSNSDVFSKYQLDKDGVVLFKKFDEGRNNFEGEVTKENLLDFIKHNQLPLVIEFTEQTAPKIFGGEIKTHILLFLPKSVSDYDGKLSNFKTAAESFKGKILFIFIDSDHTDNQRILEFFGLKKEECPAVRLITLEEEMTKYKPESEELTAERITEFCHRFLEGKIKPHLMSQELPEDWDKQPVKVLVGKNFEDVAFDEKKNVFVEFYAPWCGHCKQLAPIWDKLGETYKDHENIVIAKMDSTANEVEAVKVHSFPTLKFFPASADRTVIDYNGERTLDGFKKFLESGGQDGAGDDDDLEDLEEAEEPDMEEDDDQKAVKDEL
AF4-AF9 inh = MLL-AF4/AF9 protein interaction inhibition; AlphaScreen, biotin-AF4 peptide binding to FLAG-AF9; inhibition, % at 10 µM; 0.47% of 350,000 active; AID 651704;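 active means every replicate reaching a set inhibition limit, whatever the replicate mean, cut at about 25% in these data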
Each line names hits and unclear results; the compound was inactive in the other large screens; ! = a repeat was not active. Compounds with a hit are over-represented: about 1.8% of the library has one in this group of screens.

O=C(C[C@H]1C=C[C@@H](NC(=O)c2ccccc2)[C@@H](CO)O1)NCc1ccc(Oc2ccccc2)cc1	none (no result: PDI turbidity)
CCOc1cc(/C=C/c2nc3cc(C)c(C)cc3s2)ccc1OCC(=O)N1CCOCC1	ERAP1 inh 36
C[C@H](CO)N1C[C@H](C)[C@H](CN(C)C(=O)CN2CCOCC2)Oc2ncc(C3=CCCCC3)cc2C1=O	none (no result: PDI turbidity)
O=C(NCc1ccc(F)cc1)c1cc(-c2ccccn2)nc2ccc(S(=O)(=O)N3CCOCC3)cc12	DENV2 CPE 31.1
OC[C@@H]1[C@@H](c2ccccc2)C2(CN(CC3CCOCC3)C2)N1Cc1nccs1	DENV2 CPE 51 (no result: PDI turbidity)
CC(C)(C)Cc1c(-c2cccc(Cl)c2)nc2ccc(Br)cn12	none (no result: PDI turbidity)
C[C@H](CO)N1C[C@H](C)[C@H](CN(C)C(=O)Nc2ccc(-c3ccccc3)cc2)OCc2ccccc2-c2c(n(C)c3ccccc23)C1=O	DENV2 CPE 88.1 (no result: PDI turbidity)
O=C(NC[C@H]1CC[C@H]2[C@H](CN2C(=O)C2CC2)O1)c1cnccn1	none (no result: PDI turbidity)
O=C(Cc1cccc(NC(=O)C2CCN(C(=O)C3CCCC3)CC2)c1)Nc1cccc(C(=O)N2CCCCC2)c1	DENV2 CPE 43 (no result: ERAP1 inh)
C[C@@H]1CN([C@H](C)CO)C(=O)c2cc(NS(=O)(=O)c3ccc(F)cc3)ccc2O[C@H]1CN(C)Cc1ccc(-c2ccccc2)cc1	DENV2 CPE 30 (no result: PDI turbidity)
Cc1cc(C(=O)Nc2cccc3c2O[C@H](CN(C)S(C)(=O)=O)[C@@H](C)CN([C@H](C)CO)C3=O)n(C)n1	none (no result: PDI turbidity)
O=C(NC[C@@H]1CC[C@@H]2[C@@H](CN2S(=O)(=O)c2ccccc2[N+](=O)[O-])O1)C1CCCCC1	none (no result: PDI turbidity)
Cc1ccc(S(=O)(=O)NC[C@@H]2CC[C@@H]3[C@@H](CN3Cc3cc(-c4ccccc4)on3)O2)cc1	none (no result: PDI turbidity)
C=CC(=O)Nc1cccc(Oc2cc(Cl)nc3[nH]ccc23)c1	none (no result: AF4-AF9 inh)
O=C(C[C@H]1CC[C@@H](NC(=O)Nc2ccccc2F)[C@@H](CO)O1)NCc1ccc(-c2ccccc2)cc1	DENV2 CPE 30 (no result: PDI turbidity)
CSc1ccc(Cl)c(C(=O)NCCOc2cc(C)ccc2C(C)C)c1	none
C[C@H](CO)N1C[C@H](C)[C@H](CN(C)S(=O)(=O)c2ccccc2)OCc2cnnn2CCCC1=O	DENV2 CPE 28.1!
CN1c2ccc(Br)cc2[C@H]2[C@H](CCN2S(=O)(=O)c2ccccc2F)[C@@H]1CO	DENV2 CPE 40 (no result: PDI turbidity)
CO[C@@H]1CN(C)C(=O)c2ccc(NS(C)(=O)=O)cc2OC[C@H](C)N(C(=O)C2CCCC2)C[C@H]1C	none (no result: PDI turbidity)
Cc1noc(C)c1NC(=O)N(C)C[C@@H]1Oc2ccc(NS(=O)(=O)c3cn(C)cn3)cc2CC(=O)N([C@@H](C)CO)C[C@H]1C	none (no result: PDI turbidity)
CCOC(=O)C1=C(C)N=c2s/c(=C\c3cccc(OCC(=O)O)c3)c(=O)n2C1c1ccccc1OC (stereo unspecified)	none
COc1ccc(S(=O)(=O)N(C)C[C@H]2OCCCC[C@@H](C)Oc3ccc(NS(C)(=O)=O)cc3C(=O)N([C@H](C)CO)C[C@H]2C)cc1	none (no result: PDI turbidity)
C[C@H]1CN([C@@H](C)CO)C(=O)Cc2cc(NS(=O)(=O)c3cn(C)cn3)ccc2O[C@H]1CN(C)Cc1ccc(-c2ccccc2)cc1	none (no result: PDI turbidity)
C[C@H](CO)N1C[C@H](C)[C@@H](CN(C)C(=O)Nc2ccc3c(c2)OCO3)Oc2ccc(NC(=O)Cn3cnnn3)cc2CC1=O	DENV2 CPE 24 (no result: PDI turbidity)
C[C@H](NC(=O)N(C)C[C@H]1OCc2ccccc2-c2c(n(C)c3ccccc23)C(=O)N([C@H](C)CO)C[C@H]1C)c1ccccc1	DENV2 CPE 31.6 (no result: PDI turbidity)
C[C@H](CO)N1C[C@H](C)[C@H](CN(C)S(=O)(=O)c2cccs2)Oc2ncc(/C=C/c3ccccc3)cc2C1=O	none (no result: PDI turbidity)
O=C(Nc1cccc(Cl)c1)N[C@H]1CC[C@@H](CCn2cc(Cc3ccccc3)nn2)O[C@H]1CO	none (no result: PDI turbidity)
O=C(Nc1ccccc1)N1CCCCN2[C@H](CO)[C@@H](c3ccc(C#CC4CC4)cc3)[C@@H]2C1	none (no result: PDI turbidity)
COc1ccc(S(=O)(=O)Nc2ccc3c(c2)C(=O)N([C@H](C)CO)C[C@H](C)[C@@H](CN(C)C(=O)Nc2c(C)noc2C)OCCCC[C@@H](C)O3)cc1	DENV2 CPE 40.6 (no result: PDI turbidity)
Cc1ccc(C)c(NC(=S)N2CCC(C(=O)c3ccc(F)cc3)CC2)c1	DENV2 CPE 21
CC(C)N(C[C@@H]1[C@H](c2ccccc2)[C@@H](CO)N1S(C)(=O)=O)C(=O)CN(C)C	DENV2 CPE 54.5 (no result: PDI turbidity)
C[C@@H]1CN([C@@H](C)CO)C(=O)c2cc(Br)cnc2O[C@@H]1CN(C)Cc1ccncc1	none (no result: PDI turbidity)
CC(=O)Nc1ccc(NC(=O)C(C)OC(=O)c2ccccc2Sc2ccccc2C#N)cc1 (stereo unspecified)	AF4-AF9 inh 96
CCC(SC1=NCCS1)C(=O)Nc1ccc(S(N)(=O)=O)cc1 (stereo unspecified)	DENV2 CPE 26
CCS(=O)(=O)N1CC2(C1)[C@@H](c1ccccc1)[C@H](CO)N2Cc1ccc(F)cc1	DENV2 CPE 35 (no result: PDI turbidity)
CSc1cccc(NC(=O)CC2Oc3ccccc3NC2=O)c1 (stereo unspecified)	DENV2 CPE 37
CO[C@@H](CN(C)S(=O)(=O)c1ccc(F)cc1)[C@H](C)CN(Cc1ccccc1Cl)[C@H](C)CO	none (no result: PDI turbidity)
Clc1ccc(-c2csc(=Nc3cccnc3)n2CCCn2ccnc2)cc1Cl	AF4-AF9 inh 47
C[C@H](CO)N1C[C@H](C)[C@H](CN(C)Cc2ccncc2)Oc2ncc(Br)cc2C1=O	DENV2 CPE 84.9!
COc1ccc(S(=O)(=O)N2CCC(C(=O)NCCC(=O)NCc3ccccn3)CC2)cc1	DENV2 CPE 36
C[C@H]1CN([C@@H](C)CO)C(=O)c2cc(NC(=O)CCN3CCOCC3)ccc2O[C@H]1CN(C)S(=O)(=O)c1ccc(Cl)cc1	none (no result: PDI turbidity)
Cc1ccccc1S(=O)(=O)N1CC(=O)N2[C@@H](CO)[C@H](c3ccc(C#CCN(C)C)cc3)[C@@H]2C1	none (no result: PDI turbidity)
C[C@H](CO)N1C[C@H](C)[C@@H](CN(C)S(=O)(=O)c2ccc(Oc3ccccc3)cc2)OCc2cnnn2CCCC1=O	ERp5 block 89.2!
O=C(OCc1ccccc1)N1CCC2CC1c1ccc(N3CCOCC3)cc12 (stereo unspecified)	none
C[C@H]1CN([C@@H](C)CO)C(=O)c2cc(NC(=O)Cc3ccccc3)ccc2O[C@@H]1CN(C)Cc1ccccc1	none (no result: PDI turbidity)
OC[C@@H]1[C@@H](c2ccccc2)C2(CN(CC3CC3)C2)N1Cc1ccc(F)cc1	DENV2 CPE 23 (no result: PDI turbidity)

Source: PubChem BioAssay (Broad Institute)
